Data published in PubChem BioAssay AID1159580 (chemical genetic matrix, 2015).
About 2,000 (36%) of roughly 5,500 compounds were called active. Not shown: some 18% with an inconclusive outcome. Rule as the data show it: active = normalized growth mostly below about 0.91 (no sharp cut-off); inconclusive = no clear call, values can overlap the other calls; inactive = mostly above about 0.92. This is one part of the list.

Experiment: chemical genetic growth profiling, strain panel (AID 1159580);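 also: tested at 20 µM; growth read once vehicle control cultures reached saturation at 30 °C; 1 = growth at the plate median or of vehicle wells; lower values mean less growth of the strain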
Conditions: growth OD

Measured: normalized growth

CCN(CC)CCOc1ccc2c(c1)C(=O)c1cc(OCCN(CC)CC)ccc1-2
inactive: S. cerevisiae deletion strains, locus YJR075W, strain HOC1, hits give low values 0.998 | S. cerevisiae deletion strains, locus YKL009W, strain mrt4, hits give low values 0.973 | S. cerevisiae deletion strains, locus YKL068W, hits give low values 0.975 | S. cerevisiae deletion strains, locus YKL085W, strain MDH1 (second series), hits give low values 1.02 | S. cerevisiae deletion strains, locus YKL085W, strain MDH1, hits give low values 1.02 | S. cerevisiae deletion strains, locus YKL160W, strain elf1, hits give low values 0.96 | S. cerevisiae deletion strains, locus YKL190W, strain CNB1, hits give low values 0.991 | S. cerevisiae deletion strains, locus YKR001C, strain vps1, hits give low values 0.986 | S. cerevisiae deletion strains, locus YKR026C, strain gcn3, hits give low values 0.98 | S. cerevisiae deletion strains, locus YKR091W, strain srl3, hits give low values 0.982 | S. cerevisiae deletion strains, locus YLL001W, strain dnm1, hits give low values 1.01 | S. cerevisiae deletion strains, locus YLL026W, hits give low values 0.992 | S. cerevisiae deletion strains, locus YLL041C, strain sdh2, hits give low values 0.998 | S. cerevisiae deletion strains, locus YLR027C, strain aat2, hits give low values 0.996 | S. cerevisiae deletion strains, locus YLR039C, strain RIC1, hits give low values 0.963 | S. cerevisiae deletion strains, locus YLR058C, strain SHM2, hits give low values 0.994 | S. cerevisiae deletion strains, locus YLR102C, strain apc9, hits give low values 0.975 | S. cerevisiae deletion strains, locus YLR113W, strain HOG1, hits give low values 0.988 | S. cerevisiae deletion strains, locus YLR221C, strain rsa3, hits give low values 0.993 | S. cerevisiae deletion strains, locus YLR258W, strain gsy2, hits give low values 0.979 | S. cerevisiae deletion strains, locus YLR262C, strain YPT6 (second series), hits give low values 1.05 | S. cerevisiae deletion strains, locus YLR262C, strain YPT6, hits give low values 0.96 | S. cerevisiae deletion strains, locus YLR268W, strain sec22, hits give low values 0.984 | S. cerevisiae deletion strains, locus YLR320W, strain mms22, hits give low values 0.995 | S. cerevisiae deletion strains, locus YLR330W, strain CHS5, hits give low values 0.988 | S. cerevisiae deletion strains, locus YLR342W, strain FKS1 (second series), hits give low values 1.01 | S. cerevisiae deletion strains, locus YLR342W, strain FKS1, hits give low values 0.981 | S. cerevisiae deletion strains, locus YLR357W, strain rsc2, hits give low values 0.963 | S. cerevisiae deletion strains, locus YLR370C, strain arc18, hits give low values 0.987 | S. cerevisiae deletion strains, locus YLR371W, strain rom2, hits give low values 0.961 | S. cerevisiae deletion strains, locus YLR384C, strain iki3, hits give low values 0.984 | S. cerevisiae deletion strains, locus YLR418C, strain cdc73, hits give low values 1.06 | S. cerevisiae deletion strains, locus YML016C, strain PPZ1, hits give low values 0.995 | S. cerevisiae deletion strains, locus YML032C, strain rad52, hits give low values 0.968 | S. cerevisiae deletion strains, locus YML120C, strain ndi1, hits give low values 0.985 | S. cerevisiae deletion strains, locus YML124C, strain tub3, hits give low values 0.987 | S. cerevisiae deletion strains, locus YMR058W, strain fet3, hits give low values 0.994 | S. cerevisiae deletion strains, locus YMR078C, strain ctf18, hits give low values 0.978 | S. cerevisiae deletion strains, locus YMR125W, strain sto1, hits give low values 0.978 | S. cerevisiae deletion strains, locus YMR129W, hits give low values 0.982 | S. cerevisiae deletion strains, locus YMR205C, strain PFK2, hits give low values 0.969 | S. cerevisiae deletion strains, locus YMR223W, strain ubp8, hits give low values 0.982 | S. cerevisiae deletion strains, locus YMR231W, strain pep5, hits give low values 0.99 | S. cerevisiae deletion strains, locus YMR263W, strain SAP30, hits give low values 1 | S. cerevisiae deletion strains, locus YMR307W, strain GAS1, hits give low values 1.09 | S. cerevisiae deletion strains, locus YNL067W, strain RPL9B, hits give low values 0.999 | S. cerevisiae deletion strains, locus YNL071W, strain lat1, hits give low values 0.988 | S. cerevisiae deletion strains, locus YNL128W, strain TEP1, hits give low values 0.987 | S. cerevisiae deletion strains, locus YNL153C, strain GIM3, hits give low values 1.01 | S. cerevisiae deletion strains, locus YNL183C, strain NPR1, hits give low values 0.939 | S. cerevisiae deletion strains, locus YNL209W, strain ssb2, hits give low values 0.976 | S. cerevisiae deletion strains, locus YNL233W, strain BNI4, hits give low values 1.02 | S. cerevisiae deletion strains, locus YNL248C, strain rpa49, hits give low values 0.98 | S. cerevisiae deletion strains, locus YNL250W, strain rad50, hits give low values 0.983 | S. cerevisiae deletion strains, locus YNL271C, strain bni1, hits give low values 0.993 | S. cerevisiae deletion strains, locus YNL298W, strain CLA4, hits give low values 0.971 | S. cerevisiae deletion strains, locus YNL307C, strain MCK1, hits give low values 0.975 | S. cerevisiae deletion strains, locus YNL322C, strain KRE1 (second series), hits give low values 0.96 | S. cerevisiae deletion strains, locus YNL322C, strain KRE1, hits give low values 0.983 | S. cerevisiae deletion strains, locus YNR049C, strain mso1, hits give low values 0.968 | S. cerevisiae deletion strains, locus YNR052C, strain pop2, hits give low values 0.975 | S. cerevisiae deletion strains, locus YOL006C, strain TOP1, hits give low values 1.02 | S. cerevisiae deletion strains, locus YOL012C, strain htz1 0.871 | S. cerevisiae deletion strains, locus YOL147C, strain pex11, hits give low values 0.992 | S. cerevisiae deletion strains, locus YOR001W, strain rrp6, hits give low values 0.988 | S. cerevisiae deletion strains, locus YOR061W, strain CKA2, hits give low values 0.994 | S. cerevisiae deletion strains, locus YOR069W, strain VPS5, hits give low values 0.996 | S. cerevisiae deletion strains, locus YOR070C, strain gyp1, hits give low values 0.989 | S. cerevisiae deletion strains, locus YOR080W, strain dia2, hits give low values 0.983 | S. cerevisiae deletion strains, locus YOR083W, strain WHI5, hits give low values 0.968 | S. cerevisiae deletion strains, locus YOR106W, strain vam3, hits give low values 0.944 | S. cerevisiae deletion strains, locus YOR136W, strain idh2, hits give low values 0.985 | S. cerevisiae deletion strains, locus YOR144C, strain elg1, hits give low values 0.97 | S. cerevisiae deletion strains, locus YOR184W, strain ser1, hits give low values 0.976 | S. cerevisiae deletion strains, locus YOR231W, strain MKK1, hits give low values 0.985 | S. cerevisiae deletion strains, locus YOR265W, strain rbl2, hits give low values 0.976 | S. cerevisiae deletion strains, locus YOR270C, strain vph1, hits give low values 1.07 | S. cerevisiae deletion strains, locus YOR290C, strain snf2, hits give low values 0.964 | S. cerevisiae deletion strains, locus YOR316C, strain cot1, hits give low values 0.995 | S. cerevisiae deletion strains, locus YPL051W, strain arl3, hits give low values 0.97 | S. cerevisiae deletion strains, locus YPL055C, strain LGE1, hits give low values 1.02 | S. cerevisiae deletion strains, locus YPL078C, strain atp4, hits give low values 0.981 | S. cerevisiae deletion strains, locus YPL106C, strain sse1, hits give low values 0.979 | S. cerevisiae deletion strains, locus YPL240C, strain hsp82, hits give low values 0.996 | S. cerevisiae deletion strains, locus YPL241C, strain CIN2, hits give low values 0.971 | S. cerevisiae deletion strains, locus YPL256C, strain CLN2, hits give low values 0.979 | S. cerevisiae deletion strains, locus YPR119W, strain clb2, hits give low values 0.988 | S. cerevisiae deletion strains, locus YPR141C, strain kar3, hits give low values 0.989 | S. cerevisiae deletion strains, locus YPR163C, strain tif3, hits give low values 0.97 | S. cerevisiae deletion strains, locus YPR167C, strain met16, hits give low values 1 | S. cerevisiae deletion strains, strain wtn01, hits give low values 0.993 | S. cerevisiae strains, strain wild type, hits give low values 0.995
